Compounds with a hit are over-represented: about 2.7% of the library has one in this group of screens.
IP6K1 inhibitor – Primary qHTS assay for small molecule inhibitors of Inositol hexaphosphate kinase 1 (IP6K1); 0.81% of 140,000 active; activity change, % (series mostly up to about 58 µM); AID 1645851, 2021; IP6K1 kinase, ADP-Glo luminescence, 2 h; hits give low values; in the data active = activity change below about -25%; note: % is set by controls: 0 for no effect and ±100 for the full control effect
Target sequence (Q92551 whole entry, looked up): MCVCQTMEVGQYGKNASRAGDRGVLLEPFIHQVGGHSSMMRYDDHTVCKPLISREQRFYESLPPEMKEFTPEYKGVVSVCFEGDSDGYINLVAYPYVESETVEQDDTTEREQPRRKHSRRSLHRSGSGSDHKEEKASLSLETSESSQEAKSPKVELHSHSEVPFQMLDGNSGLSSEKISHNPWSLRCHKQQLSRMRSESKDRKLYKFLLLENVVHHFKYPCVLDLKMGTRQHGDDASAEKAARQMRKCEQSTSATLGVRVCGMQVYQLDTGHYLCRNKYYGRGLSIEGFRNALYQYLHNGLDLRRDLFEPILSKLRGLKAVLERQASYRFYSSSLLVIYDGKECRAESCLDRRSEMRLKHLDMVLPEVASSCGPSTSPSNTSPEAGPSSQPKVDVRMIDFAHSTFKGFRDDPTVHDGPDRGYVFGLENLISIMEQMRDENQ
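ADP-Glo luminescence measures ADP made by human IP6K1 during a 2 h RT reaction with ATP/IP6 (mix at 1.3 mM/130 uM); top library doses 57.5 and 19.1 uM final.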
KDM5B inhibitor – Primary screen for KDM5B Histone Demethylases FDH-coupled qHTS; Lysine-specific demethylase 5B (Homo sapiens), Q9UGL1; KDM5B demethylase, FDH-coupled NADH fluorescence (FDH is formaldehyde dehydrogenase); Potency, µM (series often up to 57.7 µM), usual class: inhibitors; 2.6% of 220,000 active; AID 1347165, 2019; active = well fitted inhibition curve with a large enough effect; inconclusive = small, poorly fitted or top-dose-only effect; inactive = no such curve, though single readings can be large or run the other way; note: potency is the fitted concentration of half-maximal effect; 0% is about no effect; nearly all actives have a fitted effect of over 70% in size
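Inhibition is measured as reduced NADH fluorescence generation from FDH coupling to formaldehyde release. Truncated KDM5BΔAP at 200 nM final acts on H3K4me3 peptide (12.5 µM in substrate mix) in pH 7.5 HEPES buffer with Tween-20, 30 min, room temperature.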
* = called active by the depositor; i = inactive; u = inconclusive; x = not tested or not shown; ! = a repeat was not active.

SMILES	IP6K1 inhibitor	KDM5B inhibitor
C=CCNC(=O)c1ccc(N2CC3CC(C2)[C@H]2CCCC(=O)N2C3)nc1 (some centres not stated)	12	25µM*
O=C(CN1C(=O)CCSc2ccc(S(=O)(=O)N3CCCC3)cc21)Nc1ccccc1Cl	-1	i
COc1ccccc1N1CCN(C(=O)c2cc(NC(=O)C(C)C)cc3nc(C)ccc23)CC1	13	i
CC1(CCCCN2CCOCC2)COc2ccc(C(=O)Nc3ccccc3)cc2N1 (configuration not stated)	6	u
Cc1ccc2c(CN(C)CCOc3ccc(Cl)cc3)cc(=O)oc2c1	x	i
O=C1c2ccccc2C(=O)c2c(Nc3ccc(CCO)cc3)ccc(O)c21	x	i
Cc1ccc(NC(=O)NC(=O)CN(C)c2ccccc2)c(C)c1	x	i
COC(=O)c1ccc(C(=O)OC)c(NC(=O)COC(=O)CC2Sc3ccccc3NC2=O)c1 (configuration not stated)	x	i
COC(=O)C1=C(CS(=O)(=O)c2ccc(C)cc2C)NC(=O)NC1c1ccc(O)cc1 (configuration not stated)	x	i
Cc1ccsc1CN(C)CC(=O)NC(=O)NCc1ccccc1	x	i
Cc1cccc(NC(=O)NCC2Cn3cccc3CN2C)c1 (configuration not stated)	-5	u
CCOc1cc(Br)c(/C=C2/NC(=O)NC2=O)cc1OC	x	i
O=C1c2cc(N3CCOCC3)nc(-c3cccc(F)c3)c2CN1CC1CC1	17	35µM*
COCCNC(=O)c1nc(-c2ccccc2OC)c2ccccn12	10	i
c1ccc(COc2ccc(Oc3cc(-c4nc5ccccc5s4)c4ccccc4n3)cc2)cc1	x	i
CN(C)S(=O)(=O)N1CCCC1Cc1noc(-c2ccccc2)n1 (configuration not stated)	15	x
CCc1ccc2oc(-c3cccc(NC(=O)c4ccc([N+](=O)[O-])o4)c3)nc2c1	x	i
O=c1c2nc(-c3ccc(F)cc3)ccc2ncn1Cc1ccccn1	2	32µM*
Cn1ncc2c(C(=O)NCc3cccc(F)c3)cc(-c3ccc([S+](C)(=O)[O-])cc3)nc21	2	x
CC(Sc1nc(C(F)(F)F)nc2ccccc12)C(=O)Nc1ccc(N(C)C)cc1 (configuration not stated)	x	i
Cc1nc(-c2ccccc2)n(Cc2cc(=O)n3ccccc3n2)c(=O)c1CCO	11	22µM*
O=C(c1ccccc1F)N1CCN(Cc2ccccc2-c2cccnc2)CC1	13	x
Cc1ccc(NC(=O)c2cc3c(N4CCSCC4)nc(C)cn3n2)c(F)c1	9	28µM*
COc1cccc(C(=O)N2CCc3nc(C4CC4)nc(-c4ccc(O)cc4)c3CC2)c1	13	x
COC(=O)c1ccc2nc(C[C@@H]3C[C@@H](C(C)C)[C@H](CNC4CCN(C)CC4)C=C3C)[nH]c2c1	-6	u
SMILES	IP6K1 inhibitor	KDM5B inhibitor
COCc1cc(NCCCNc2cccnc2)ncn1	4	14µM*
Cc1ccc(CN(C)C(=O)Cc2cccc3cccnc23)c(C)c1	x	i
CCCc1cc(=O)[nH]c(SCc2nc(-c3ccc(OC)c(OC)c3)no2)n1	x	i
COCCNC(=O)c1ccc2c(c1)C1(CCN(CC3CC3)C1)CN2Cc1ccccc1 (configuration not stated)	12	35µM*
N#Cc1ccc(CNC(=O)[C@@H]2Cc3nc[nH]c3CN2C(=O)CCC(=O)O)cc1	-4	u
COc1ccc(CNC(=O)c2nc3nc(-c4ccccc4)c(Cl)cc3n2C)cc1OC	6	35µM*
Cc1ccc(-c2ccc3nnc(CNC(=O)c4ccc[nH]4)n3n2)cc1C	-9	i
N#Cc1ccc(C(=O)NCCCC2CCCC2)cc1	x	i
Cc1ccc(C)c(C(O)Cn2ccn3nc(-c4cccs4)cc3c2=O)c1 (configuration not stated)	-4	20µM*
CC(C)CCN1CCn2c(nnc2C2CCCNC2)C1 (configuration not stated)	-3	u
O=C(O)c1ccc(CN2C[C@@H]3OCC(=O)N(CC4CC4)[C@@H]3C2)cc1	-5	i
Cc1cc2cc(-c3c(C)noc3C)nc(Nc3ccccn3)c2o1	-4	u
Cc1ccc(C2=NC3(CCN(C(=O)c4ccc5c(c4)OCO5)CC3)ON2)cc1	-2	i
COC(=O)c1ccc(COc2ccccc2)o1	x	i
CCc1ccc(OCC(O)Cn2cnc3c2c(=O)n(C)c(=O)n3C)cc1 (configuration not stated)	x	i
COc1ccc(-n2cc(-c3ccnc(NCCC4CCCN4C)n3)cn2)cc1 (configuration not stated)	8	28µM*
CC(C)c1nnnn1[C@H]1CO[C@H]2[C@@H]1OC[C@H]2OC(=O)Nc1cccc(C#N)c1	7	i
Cc1ccccc1NCc1cc2ccccc2[nH]c1=O	x	i
Cc1noc(C)c1CCC(=O)Nc1nc(-c2ccc3c(c2)CCO3)cs1	x	i
O=C(O)COc1ccc(-c2nccc3c2C(=O)N(Cc2ccccc2)CC(COc2ccc(Cl)cc2)O3)cc1 (configuration not stated)	-11	i
CCCN1C(SCC(=O)Nc2c(C)cccc2C)=NS(=O)(=O)c2ccccc21	x	i
OC1CC(c2cc(N3CCN(c4nsc5ccccc45)CC3)ncn2)C1 (configuration not stated)	116	32µM*
CC(C)c1noc(-c2cccn3c(CNC(=O)CCc4ccccc4)nnc23)n1	1	14µM*
Cc1cccc(-c2nc3ccccc3n2Cc2ccccc2)c1	16	u
O=C(O)CCC(=O)N[C@H]1CO[C@H]2[C@@H]1OC[C@@H]2Nc1nccc(-c2cccc(F)c2)n1	-3	32µM*
SMILES	IP6K1 inhibitor	KDM5B inhibitor
Cc1ccn2c(C(=O)N3CCCn4nc(C(O)CO)cc4C3)nnc2n1 (configuration not stated)	24	32µM*
COc1ccccc1-c1ccc(CN2CCC(NC(=O)c3cccnc3)C2)cc1 (configuration not stated)	-2	x
COc1cccc(NC(=O)[C@@H]2OCCN(C)[C@H]2c2ccccc2)c1	4	x
Cn1cc(CN2Cc3c(cc(N4CCOCC4)nc3-c3ccc(CO)cc3)C2=O)cn1	12	35µM*
OC[C@@H]1O[C@H](CNCc2cccc(Cl)c2)[C@H](N2CCN(c3ccccn3)CC2)[C@@H]1O	8	25µM*
O=C(O)CCC(=O)N[C@H]1CCN2C(=O)c3cc(-c4cccs4)ccc3NC(=O)[C@H]12	8	35µM*
Cc1ccc(-c2ccc3nnc(CNC(=O)c4ccoc4)n3n2)cc1C	-2	16µM*
Cn1c2c(c3ccccc31)CN(C(=O)Nc1ccc(Cl)cc1Cl)CC2	-13	22µM*
Cn1cc(-c2cnc3[nH]cc(CC(=O)Nc4cccnc4)c3c2)cn1	-13	40µM*
COc1cccc(-c2nc(N3CCOCC3)cc3c2CN(CC(F)(F)F)C3=O)c1OC	8	32µM*
Cc1noc(-c2cccc(F)c2)c1C(=O)NCCCc1ccccc1	13	i
Cc1cc(CNC(=O)c2cc(-c3ccccc3F)cc3c2OCCN3C)no1	-22	32µM*
O=C(c1ccc(F)cc1)N1CCN(C(=O)c2cccc(-c3ccccn3)c2)CC1	0	x
COc1cccc(C(=O)N[C@@H]2CN(c3ccccn3)C[C@H]2CN(C)C)c1OC	22	28µM*
Cn1nc(-c2nncn2CC2CC2)c2c1CCN(C(=O)c1n[nH]c(=O)c3ccccc13)C2	-6	u
CN(C)C[C@@H]1CN(C2CCOCC2)C[C@H]1NC(=O)c1cc2ccccc2[nH]1	23	28µM*
